Experimental data reported in the supplement of paper PMC11732987, “Enantioselective OTUD7B fragment discovery through chemoproteomics screening and high-throughput optimisation” (Communications Chemistry, 2025).

Columns and labels:
Experiment in all cases: log2 ratio of Biotin-Ahx-Ub-VS probe labelling (fragment/DMSO); higher = less target engagement (more negative = stronger competition), active = hit call of the paper (q ≤ 0.05, log2 ratio ≤ -1)
Conditions in all cases: compound concentration: 200 uM; treatment time: 3 h
USP19 = target: T1, USP19 (UniProt O94966)
T1 sequence (whole entry): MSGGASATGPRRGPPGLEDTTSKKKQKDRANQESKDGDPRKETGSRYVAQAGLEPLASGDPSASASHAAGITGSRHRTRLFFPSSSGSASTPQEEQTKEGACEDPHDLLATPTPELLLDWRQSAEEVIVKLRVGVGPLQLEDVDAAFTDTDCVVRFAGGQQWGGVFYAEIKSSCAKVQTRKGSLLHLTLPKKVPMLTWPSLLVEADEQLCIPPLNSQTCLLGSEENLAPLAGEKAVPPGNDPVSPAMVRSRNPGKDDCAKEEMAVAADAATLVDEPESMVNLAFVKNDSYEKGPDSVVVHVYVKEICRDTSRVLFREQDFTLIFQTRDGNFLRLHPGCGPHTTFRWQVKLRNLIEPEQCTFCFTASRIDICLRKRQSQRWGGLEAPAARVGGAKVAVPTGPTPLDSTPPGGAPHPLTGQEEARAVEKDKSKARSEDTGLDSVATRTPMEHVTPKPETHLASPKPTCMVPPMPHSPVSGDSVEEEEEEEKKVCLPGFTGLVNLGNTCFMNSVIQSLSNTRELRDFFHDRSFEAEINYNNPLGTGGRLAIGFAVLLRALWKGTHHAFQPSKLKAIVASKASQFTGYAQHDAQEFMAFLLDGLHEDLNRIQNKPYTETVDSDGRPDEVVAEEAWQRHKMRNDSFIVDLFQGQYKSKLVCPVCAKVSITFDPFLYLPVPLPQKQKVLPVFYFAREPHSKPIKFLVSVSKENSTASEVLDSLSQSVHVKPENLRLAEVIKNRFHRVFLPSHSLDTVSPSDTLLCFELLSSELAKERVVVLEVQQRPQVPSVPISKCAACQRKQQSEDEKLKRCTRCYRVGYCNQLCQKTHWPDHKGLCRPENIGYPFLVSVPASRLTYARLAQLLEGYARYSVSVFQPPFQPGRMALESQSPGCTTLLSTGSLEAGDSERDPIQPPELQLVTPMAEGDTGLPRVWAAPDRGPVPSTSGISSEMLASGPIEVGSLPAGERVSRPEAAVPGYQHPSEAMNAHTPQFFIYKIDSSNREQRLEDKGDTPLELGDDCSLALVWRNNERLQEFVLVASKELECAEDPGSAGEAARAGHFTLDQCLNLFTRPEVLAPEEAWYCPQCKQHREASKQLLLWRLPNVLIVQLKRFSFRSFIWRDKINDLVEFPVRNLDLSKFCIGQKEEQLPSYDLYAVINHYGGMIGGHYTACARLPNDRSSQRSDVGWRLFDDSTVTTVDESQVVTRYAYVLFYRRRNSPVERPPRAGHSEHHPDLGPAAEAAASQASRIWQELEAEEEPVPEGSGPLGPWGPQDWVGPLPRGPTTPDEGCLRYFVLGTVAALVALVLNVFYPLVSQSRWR
Procedure, shortened: (§1)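 Average log2 ratios of fragment over vehicle were obtained by unpaired t-test from global-median-normalised Spectronaut label-free quantities. Proteins with ≥2 unique peptides were included. HEK293T lysate (495 µg per sample) was treated in triplicate with fragment at 200 µM or vehicle for 3 h, then with Biotin-Ahx-Ub-VS at 0.5 µM final for 1 h, and labelled DUBs were NeutrAvidin-enriched and run by diaPASEF LC-MS/MS.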

USP22 = target: T2, USP22 (UniProt Q9UPT9)
T2 sequence (whole entry): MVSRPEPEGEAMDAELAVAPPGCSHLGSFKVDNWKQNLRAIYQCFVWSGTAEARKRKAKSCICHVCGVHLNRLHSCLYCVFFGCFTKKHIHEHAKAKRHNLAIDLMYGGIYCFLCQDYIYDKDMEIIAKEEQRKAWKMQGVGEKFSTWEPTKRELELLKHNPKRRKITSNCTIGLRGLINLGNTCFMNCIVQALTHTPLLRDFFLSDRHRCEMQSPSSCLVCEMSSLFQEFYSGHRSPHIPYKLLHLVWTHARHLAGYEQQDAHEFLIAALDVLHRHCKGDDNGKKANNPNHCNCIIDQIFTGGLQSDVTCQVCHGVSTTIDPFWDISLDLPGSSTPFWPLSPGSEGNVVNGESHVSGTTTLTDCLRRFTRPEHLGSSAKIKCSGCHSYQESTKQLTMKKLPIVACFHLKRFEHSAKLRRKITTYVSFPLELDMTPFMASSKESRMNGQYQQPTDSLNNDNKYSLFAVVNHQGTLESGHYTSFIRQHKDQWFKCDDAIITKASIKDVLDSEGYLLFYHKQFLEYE
Procedure, shortened: as §1

USP24 = USP24 (UniProt Q9UPU5)
Sequence of USP24 (Q9UPU5 whole entry): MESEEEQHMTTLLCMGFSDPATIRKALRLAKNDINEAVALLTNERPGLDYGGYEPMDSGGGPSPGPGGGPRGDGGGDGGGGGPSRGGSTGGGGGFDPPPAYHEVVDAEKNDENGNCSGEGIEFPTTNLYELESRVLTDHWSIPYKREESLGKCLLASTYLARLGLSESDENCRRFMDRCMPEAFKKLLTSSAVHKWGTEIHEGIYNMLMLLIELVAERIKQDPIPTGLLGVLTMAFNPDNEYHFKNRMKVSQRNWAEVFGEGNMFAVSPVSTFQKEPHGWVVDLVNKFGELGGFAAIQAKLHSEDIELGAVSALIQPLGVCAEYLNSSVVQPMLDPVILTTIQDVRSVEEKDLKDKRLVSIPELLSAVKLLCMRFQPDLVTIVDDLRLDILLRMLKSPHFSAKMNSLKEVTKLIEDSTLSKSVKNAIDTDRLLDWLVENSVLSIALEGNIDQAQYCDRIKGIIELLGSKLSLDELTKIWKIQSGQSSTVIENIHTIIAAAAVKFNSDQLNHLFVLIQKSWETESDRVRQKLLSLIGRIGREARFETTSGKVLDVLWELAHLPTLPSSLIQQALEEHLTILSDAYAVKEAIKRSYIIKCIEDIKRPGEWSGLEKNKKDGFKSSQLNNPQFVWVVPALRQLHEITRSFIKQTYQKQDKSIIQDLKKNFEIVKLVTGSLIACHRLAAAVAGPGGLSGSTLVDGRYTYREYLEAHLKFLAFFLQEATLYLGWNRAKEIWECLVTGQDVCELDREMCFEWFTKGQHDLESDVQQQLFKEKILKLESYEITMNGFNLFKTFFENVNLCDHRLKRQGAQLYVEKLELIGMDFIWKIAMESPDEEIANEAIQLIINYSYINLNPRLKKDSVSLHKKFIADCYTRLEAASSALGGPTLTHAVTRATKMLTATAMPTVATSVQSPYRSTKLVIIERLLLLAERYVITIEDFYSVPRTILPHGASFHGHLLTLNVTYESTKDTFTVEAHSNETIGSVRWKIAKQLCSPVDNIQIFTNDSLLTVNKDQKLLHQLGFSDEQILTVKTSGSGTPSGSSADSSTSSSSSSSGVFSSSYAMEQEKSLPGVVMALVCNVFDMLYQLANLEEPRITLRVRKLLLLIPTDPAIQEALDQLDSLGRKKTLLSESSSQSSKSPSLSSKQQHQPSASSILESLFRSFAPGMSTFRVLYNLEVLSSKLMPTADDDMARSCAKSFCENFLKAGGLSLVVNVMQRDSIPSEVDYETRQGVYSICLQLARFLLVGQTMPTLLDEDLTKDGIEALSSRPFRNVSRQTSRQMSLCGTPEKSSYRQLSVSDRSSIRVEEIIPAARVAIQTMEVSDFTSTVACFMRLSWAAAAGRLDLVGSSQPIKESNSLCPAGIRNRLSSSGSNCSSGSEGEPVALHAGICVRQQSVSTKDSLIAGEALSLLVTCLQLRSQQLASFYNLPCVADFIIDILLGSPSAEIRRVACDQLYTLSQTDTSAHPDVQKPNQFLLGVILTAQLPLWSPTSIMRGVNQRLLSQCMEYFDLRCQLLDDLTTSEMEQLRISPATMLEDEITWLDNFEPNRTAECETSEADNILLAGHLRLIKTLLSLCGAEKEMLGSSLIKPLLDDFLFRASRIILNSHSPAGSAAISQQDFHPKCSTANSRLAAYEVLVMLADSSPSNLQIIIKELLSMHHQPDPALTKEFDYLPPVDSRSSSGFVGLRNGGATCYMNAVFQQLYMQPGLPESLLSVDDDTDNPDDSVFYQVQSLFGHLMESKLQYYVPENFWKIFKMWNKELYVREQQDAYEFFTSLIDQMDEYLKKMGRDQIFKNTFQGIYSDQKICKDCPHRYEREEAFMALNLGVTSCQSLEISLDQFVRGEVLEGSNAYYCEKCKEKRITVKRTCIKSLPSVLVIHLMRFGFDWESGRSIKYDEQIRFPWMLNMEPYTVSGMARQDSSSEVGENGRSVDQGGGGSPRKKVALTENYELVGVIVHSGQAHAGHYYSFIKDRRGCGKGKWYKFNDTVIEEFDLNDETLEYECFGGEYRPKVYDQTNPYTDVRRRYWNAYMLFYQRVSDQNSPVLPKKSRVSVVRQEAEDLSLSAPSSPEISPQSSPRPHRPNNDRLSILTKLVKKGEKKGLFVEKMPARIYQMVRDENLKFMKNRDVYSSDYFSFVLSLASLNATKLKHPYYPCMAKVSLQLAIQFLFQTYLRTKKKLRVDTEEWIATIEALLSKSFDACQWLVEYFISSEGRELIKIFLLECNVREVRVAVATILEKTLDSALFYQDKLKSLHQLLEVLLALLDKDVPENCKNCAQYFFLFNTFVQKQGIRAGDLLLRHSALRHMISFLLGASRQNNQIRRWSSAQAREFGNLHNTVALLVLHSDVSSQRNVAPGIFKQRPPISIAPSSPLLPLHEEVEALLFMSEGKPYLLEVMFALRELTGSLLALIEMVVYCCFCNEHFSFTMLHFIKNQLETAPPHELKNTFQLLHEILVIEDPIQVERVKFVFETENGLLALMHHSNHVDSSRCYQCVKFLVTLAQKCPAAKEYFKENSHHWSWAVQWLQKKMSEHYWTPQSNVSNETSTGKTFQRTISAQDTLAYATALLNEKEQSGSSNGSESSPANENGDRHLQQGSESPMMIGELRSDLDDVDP
Procedure, shortened: as §1

USP25 = target: T3, USP25 (UniProt Q9UHP3)
T3 sequence (whole entry): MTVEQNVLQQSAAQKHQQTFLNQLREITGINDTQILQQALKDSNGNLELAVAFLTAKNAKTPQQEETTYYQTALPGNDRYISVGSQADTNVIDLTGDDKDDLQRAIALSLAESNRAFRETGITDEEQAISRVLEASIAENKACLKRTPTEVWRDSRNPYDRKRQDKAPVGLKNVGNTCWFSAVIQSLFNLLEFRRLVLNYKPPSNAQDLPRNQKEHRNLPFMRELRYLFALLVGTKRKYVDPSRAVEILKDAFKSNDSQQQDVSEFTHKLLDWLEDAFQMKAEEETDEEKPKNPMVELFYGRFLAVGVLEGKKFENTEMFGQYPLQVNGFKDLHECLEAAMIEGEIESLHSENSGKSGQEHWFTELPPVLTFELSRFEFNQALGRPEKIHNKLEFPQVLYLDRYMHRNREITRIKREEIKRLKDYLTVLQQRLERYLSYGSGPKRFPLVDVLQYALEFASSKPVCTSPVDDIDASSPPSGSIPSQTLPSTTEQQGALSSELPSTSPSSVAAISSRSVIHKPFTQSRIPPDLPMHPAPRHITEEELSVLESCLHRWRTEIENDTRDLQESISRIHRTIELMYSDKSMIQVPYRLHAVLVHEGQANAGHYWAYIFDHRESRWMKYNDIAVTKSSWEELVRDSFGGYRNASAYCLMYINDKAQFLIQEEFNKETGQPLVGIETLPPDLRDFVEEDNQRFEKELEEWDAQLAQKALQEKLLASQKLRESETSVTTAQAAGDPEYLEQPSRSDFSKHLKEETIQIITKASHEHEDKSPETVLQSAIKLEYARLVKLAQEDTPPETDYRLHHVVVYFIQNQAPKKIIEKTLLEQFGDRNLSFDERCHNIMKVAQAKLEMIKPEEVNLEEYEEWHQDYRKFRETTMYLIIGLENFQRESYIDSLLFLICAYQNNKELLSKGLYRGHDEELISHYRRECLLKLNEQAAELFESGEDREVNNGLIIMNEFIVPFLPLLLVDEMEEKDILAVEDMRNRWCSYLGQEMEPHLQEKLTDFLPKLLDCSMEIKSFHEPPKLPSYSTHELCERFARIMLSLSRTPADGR
Procedure, shortened: as §1

USP28 = target: T4, USP28 (UniProt Q96RU2)
T4 sequence (whole entry): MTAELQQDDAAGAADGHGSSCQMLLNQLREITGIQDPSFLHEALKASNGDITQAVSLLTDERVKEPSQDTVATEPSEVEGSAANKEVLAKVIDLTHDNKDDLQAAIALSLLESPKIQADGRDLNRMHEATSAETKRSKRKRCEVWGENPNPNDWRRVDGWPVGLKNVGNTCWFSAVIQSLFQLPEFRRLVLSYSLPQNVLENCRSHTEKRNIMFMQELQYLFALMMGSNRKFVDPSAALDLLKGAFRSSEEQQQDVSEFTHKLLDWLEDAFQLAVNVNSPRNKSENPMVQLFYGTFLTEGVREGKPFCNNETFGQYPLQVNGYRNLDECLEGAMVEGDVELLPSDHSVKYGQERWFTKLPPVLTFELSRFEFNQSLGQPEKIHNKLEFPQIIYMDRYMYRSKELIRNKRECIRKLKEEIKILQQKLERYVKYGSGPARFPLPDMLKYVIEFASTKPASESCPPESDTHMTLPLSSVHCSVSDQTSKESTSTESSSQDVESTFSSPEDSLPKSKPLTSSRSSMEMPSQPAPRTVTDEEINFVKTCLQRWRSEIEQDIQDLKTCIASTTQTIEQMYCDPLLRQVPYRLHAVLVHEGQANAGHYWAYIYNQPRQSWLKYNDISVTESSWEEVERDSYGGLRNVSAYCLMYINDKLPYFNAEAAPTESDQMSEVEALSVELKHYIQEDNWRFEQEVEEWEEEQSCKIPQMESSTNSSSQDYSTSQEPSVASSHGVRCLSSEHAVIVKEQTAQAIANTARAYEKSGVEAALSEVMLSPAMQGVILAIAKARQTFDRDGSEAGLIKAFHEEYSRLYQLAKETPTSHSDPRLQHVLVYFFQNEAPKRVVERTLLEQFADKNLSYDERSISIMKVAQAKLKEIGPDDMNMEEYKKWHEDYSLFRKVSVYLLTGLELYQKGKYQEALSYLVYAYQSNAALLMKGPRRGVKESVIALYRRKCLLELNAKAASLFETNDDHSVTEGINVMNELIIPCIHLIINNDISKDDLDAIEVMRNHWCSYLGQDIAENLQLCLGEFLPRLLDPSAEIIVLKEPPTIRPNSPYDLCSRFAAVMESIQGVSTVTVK
Procedure, shortened: as §1

Measured: log2 ratio of Biotin-Ahx-Ub-VS probe labelling

Cl.O=C(CCl)N1CCn2cncc2C1
inactive: USP19 -0.443 | USP22 -0.0616 | USP24 -0.129 | USP25 -0.134 | USP28 -0.354
